Screening results: PubChem BioAssay, National Center for Advancing Translational Sciences (NCATS)
PNC inhibitor: blocks assembly of the perinucleolar compartment; PC3M PTB-GFP, PNC prevalence imaging, 16 h; stronger effect = lower value; hit rate 3.1% among 140,000; activity change (PNC), negative = inhibition, % at 10 µM;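 active = readout at or below -70, meaning at least 70% loss of cells showing the perinucleolar compartment, a nuclear body marking cancer cells; inconclusive = readout between -30 and a set limit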;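 also: plate controls were DMSO wells for no effect and camptothecin positive control wells for full effect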
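PC3M cells stably expressing PTB-GFP, 750–1000 cells/well, treated 16 h at 37 °C with compound (23 nl of library stock), in duplicate. After paraformaldehyde fixation and Hoechst stain, imaged at 20x; PNC prevalence scored by image analysis.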
HttQ103 aggreg: reduces HttQ103-GFP aggregates in PC12 cells; PC12 HttQ103-GFP aggregates, Acumen cytometry, 40 h; Potency, µM (titrated, usually from 46.1 µM), without a hit: top-dose activity change, negative = inhibition, usual class: inhibitors; hit rate 1.1% among 220,000; also: potency is read from the fitted curve at half-maximal effect; % is scaled to controls: 0 for no effect and ±100 for the full control effect; nearly all actives have a fitted effect of over 60% in size
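Aggregate formation scored by laser-scanning cytometer (488 excitation, 500–530 emission) in lysed PC12 cells expressing Q103-GFP after 100 nM tebufenozide induction; library tested in dose series, with ATPLite reagent added in the multiplex.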
HTT cytoprotect: protects HTT-Q103 PC12 cells, measured by ATP; Potency, µM (series often up to 56.4 µM), for the others: cytoprotection (ATP increase), most hits filed as activators; hit rate 0.14% among 230,000; PC12 HTT-Q103 induced, cytoprotection, ATP luminescence, 40 h; AID 1471; also: potency is read from the fitted curve at half-maximal effect; % of control where 0% means no effect; nearly all actives have a fitted effect of over 45% in size
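PC12 cells stably carrying ecdysone-inducible Htt exon 1 (Q103)–GFP were induced with 100 nM tebufenozide (final) alongside library compounds in a dose series. Cytoprotection was scored as retained ATP by ATPlite luminescence.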
Active calls of the source: *; ! = repeats disagree; [ ] = dose if it differs, or a comment. The sample as a whole holds a higher share of hits than the screen did. Unless noted, calls follow the shape of the dose curve; as a rule, active = well fitted curve in the direction sought with a large enough effect; inconclusive = small, poorly fitted or top-dose-only effect, or another doubt; inactive = no such curve, though single readings can be large; an effect the other way counts as inactive or inconclusive.

`CCOC(=O)C(CC)n1cnc2c(cnn2-c2ccc(Cl)cc2)c1=O` (configuration not stated) gave PNC inhibitor inconclusive, HttQ103 aggreg 12.7% and HTT cytoprotect 0.3%.
For CCN(C(=O)CCC(=O)N(CC)c1ccccc1)c1ccccc1 the results were PNC inhibitor 20.4 and HttQ103 aggreg 0.4%.
Screening Cc1cccc(OCc2n[nH]c(=S)o2)c1 returned PNC inhibitor -81.7*, HttQ103 aggreg -19.3% and HTT cytoprotect -0.7%[10 µM].
For c1ccc2sc(Cc3nnc4n3CCCCC4)nc2c1 the results were PNC inhibitor -82.5*, HttQ103 aggreg -10.8% and HTT cytoprotect -0.2%.
`O=S(=O)(Nc1nc2ccccc2nc1N1CCc2ccccc2C1)c1ccc(Cl)cc1` gave PNC inhibitor 50.7, HttQ103 aggreg inconclusive and HTT cytoprotect 9.5%[10 µM].
`CCOc1c(C)cc2[nH]c(CCC(=O)O)nc2c1C` gave PNC inhibitor -118.8*, HttQ103 aggreg 10.8% and HTT cytoprotect 7.5%[1.9 µM].
`NC(=O)C1CCN(CC(=O)Nc2ccccn2)CC1` gave PNC inhibitor inconclusive, HttQ103 aggreg 2.24µM* and HTT cytoprotect -0.2%.
For Cc1cc([N+](=O)[O-])nn1CCCC(=O)O the results were HttQ103 aggreg 10.8% and HTT cytoprotect -22.7%.
For N#CC(C#N)=C1C=C2C=C(N3CCCCC3)CCC2CC1 (configuration not stated) the results were PNC inhibitor -118.2* and HttQ103 aggreg 10µM*.
COc1ccccc1NC(=O)C1=C(C)NC(=O)NC1c1ccc(C)cc1 (configuration not stated) was read as PNC inhibitor -4.7, HttQ103 aggreg 0.1% and HTT cytoprotect 3.7%[10 µM].
Screening C(=C\c1nc(N2CCCCCC2)c2ccccc2n1)/c1ccccc1 returned PNC inhibitor -16.2, HttQ103 aggreg 13.2% and HTT cytoprotect -0.7%[10 µM].
`COc1ccc(C)cc1NC(=O)CSc1ccc(-c2cccnc2)nn1` gave HttQ103 aggreg 0.1% and HTT cytoprotect -1.0%.
For N=C(N)SCc1ncccc1O the results were HttQ103 aggreg -2.8%[9.22 µM] and HTT cytoprotect 13.0%[10 µM].
Screening FC(F)Oc1ccc(-c2c[n+]3c(n2-c2ccccc2)CCCCC3)cc1 returned HttQ103 aggreg 7.9%[9.22 µM] and HTT cytoprotect 6.1%[10 µM].
Screening Nn1c(-c2ccco2)n[nH]c1=S returned PNC inhibitor -24.5, HttQ103 aggreg -18.1%[9.22 µM] and HTT cytoprotect 7.6%.
For Cc1ccc(C)c(NC(=O)CN(C)C(=O)CCN2C(=O)c3ccccc3C2=O)c1 the results were PNC inhibitor inconclusive, HttQ103 aggreg 14.1µM* and HTT cytoprotect -79.8%.
Cc1cc(C)c(S(=O)(=O)N(CC(=O)N2CCOCC2)C2CCCCC2)c(C)c1 was read as PNC inhibitor 28.6, HttQ103 aggreg -5.7% and HTT cytoprotect -22.6%[0.074 µM].
Screening Brc1cc(Br)c2ncnc(N3CCCCC3)c2c1 returned PNC inhibitor 10.5, HttQ103 aggreg 11.2µM* and HTT cytoprotect -8.4%[0.074 µM].
`Cc1nnc(SCC(C)C)[nH]c1=O` gave PNC inhibitor 6.8, HttQ103 aggreg 29.9% and HTT cytoprotect -19.8%.
Screening CCN(CC)C1=CC2=CC(=C(C#N)C#N)CCC2CC1 (configuration not stated) returned PNC inhibitor -134.0*, HttQ103 aggreg 0.1µM* and HTT cytoprotect -22.8%[10 µM].
For COc1ccc(C)cc1-n1nnnc1SCC(=O)NNC(=O)c1ccc([N+](=O)[O-])cc1 the results were PNC inhibitor -21.6, HttQ103 aggreg 5.5%[9.22 µM] and HTT cytoprotect -10.7%[10 µM].
`CC(NC(=O)CN1CCC(C(N)=O)CC1)c1ccccc1` (configuration not stated) gave PNC inhibitor -7.5, HttQ103 aggreg 0.1% and HTT cytoprotect 8.1%[10 µM].
For Cc1ccc(NC(=O)/C=C/c2ccc([N+](=O)[O-])s2)c(C)c1 the results were PNC inhibitor -97.5*, HttQ103 aggreg 6.8% and HTT cytoprotect inconclusive.
Screening O=C(NC1CC1)c1ccc(S(=O)(=O)NCC2CCCCC2)cc1 returned PNC inhibitor 8.4, HttQ103 aggreg 5.6% and HTT cytoprotect -10.5%[10 µM].
Screening COc1ccc(-n2ncc(N(C)n3cccc3)c(Cl)c2=O)cc1 returned PNC inhibitor -9.0, HttQ103 aggreg 1.5% and HTT cytoprotect -6.2%.
